From PubChem BioAssay (Tox21)
Records with an inconclusive call do not appear. Active and inactive are the calls of the source. Unless noted, calls follow the shape of the dose curve; as a rule, active = well fitted curve in the direction sought with a large enough effect in the repeat runs; inconclusive = weak or mixed curves; inactive = no such curve, though single readings can be large; an effect the other way counts as inactive or inconclusive.

Experiments:
[1] = qHTS assay to identify small molecule agonists of the peroxisome proliferator-activated receptor delta (PPARd) signaling pathway - cell viability counter screen (AID 743211); also: nearly all actives have a fitted effect of over 55% in size; also: potency is read from the fitted curve at half-maximal effect
Method in brief: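 Multiplexed format: after the 2 h room-temperature LiveBLAzer B/G FRET step, CellTiter-Glo was added to the same wells. Luminescence after 30 min gave cell viability; compound exposure was 17 h at 37C.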

[2] = target: Peroxisome proliferator-activated receptor delta (Homo sapiens) (UniProt Q03181); assay: qHTS assay to identify small molecule agonists of the peroxisome proliferator-activated receptor delta (PPARd) signaling pathway (AID 743212; calls by dose curve;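 also: HEK293H cells with PPARd UAS beta-lactamase reporter GeneBLAzer system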)
Method in brief: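 Steps: seed PPARd-bla HEK293H cells; incubate 5 h, 37 C, 5% CO2; add compounds in DMSO; incubate, 37 C; add LiveBLAzer B/G FRET substrate; hold 2 h at room temperature; measure fluorescence.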

[3] = qHTS assay to identify small molecule antagonists of the peroxisome proliferator-activated receptor delta (PPARd) signaling pathway - cell viability counter screen (AID 743213); also: nearly all actives have a fitted effect of over 50% in size
Method in brief: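 PPARd-bla HEK293H cells (3000/well) got compound plus 300 nM L165041 agonist for 17 h at 37 C. Viability in the same wells came from CellTiter-Glo luminescence after 30 min at room temperature.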

[4] = target: Peroxisome proliferator-activated receptor delta (Homo sapiens) (UniProt Q03181); assay: qHTS assay to identify small molecule antagonists of the peroxisome proliferator-activated receptor delta (PPARd) signaling pathway (AID 743215; active = well fitted inhibition curve with a large enough effect in the signal ratio in the repeat runs, not every such curve was filed as active; the % refers to the signal ratio;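 also: cells stimulated with agonist L165041 at 300 nM final during compound exposure; series mostly up to about 62 µM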)
Method in brief: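 Screen format: qHTS, antagonist mode. HEK293H PPARd-bla cells received compound and 300 nM L165041 (final), 17 h, 37 C. Beta-lactamase detected via FRET substrate fluorescence, 2 h, room temperature.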

[5] = target: Bile acid receptor (Homo sapiens) (UniProt Q96RI1); assay: qHTS assay to identify small molecule antagonists of the farnesoid-X-receptor (FXR) signaling pathway (AID 743217; active = well fitted inhibition curve with a large enough effect in the signal ratio in the repeat runs, not every such curve was filed as active; the % refers to the signal ratio)
Method in brief: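 Quantitative HTS, beta-lactamase reporter format: FXR-UAS-bla HEK 293T cells co-treated 16 h at 37 °C with compounds and 50 uM final chenodeoxycholic acid, then read by B/G FRET fluorescence.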

[6] = qHTS assay to identify small molecule agonists of the farnesoid-X-receptor (FXR) signaling pathway - cell viability counter screen (AID 743218); also: nearly all actives have a fitted effect of over 45% in size
Method in brief: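 Same-well cytotoxicity check on FXR-UAS-bla HEK 293T cells: 5 h attachment, 16 h compound at 37 C, CellTiter-Glo luminescence read at room temperature after 30 min.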

[7] = target: Bile acid receptor (Homo sapiens) (UniProt Q96RI1); assay: qHTS assay to identify small molecule agonists of the farnesoid-X-receptor (FXR) signaling pathway (AID 743220; active = well fitted activation curve with a large enough effect in the signal ratio in the repeat runs, not every such curve was filed as active; the % refers to the signal ratio)
Method in brief: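 FXR-UAS-bla HEK 293T cells carrying a UAS-driven beta-lactamase reporter were plated for 5 h at 37C/5% CO2, then exposed to DMSO-dissolved Tox21 10K compounds for 16 h at 37C. A LiveBLAzer B/G FRET substrate was loaded for 2 h at room temperature before fluorescence reading.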

[8] = qHTS assay to identify small molecule antagonists of the farnesoid-X-receptor (FXR) signaling pathway - cell viability counter screen (AID 743221; active = well fitted cell-killing curve with a large enough effect in the repeat runs, not every such curve was filed as active; also: nearly all actives have a fitted effect of over 50% in size; also: potency is read from the fitted curve at half-maximal effect)
Method in brief: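 CellTiter-Glo, 30 min RT, luminescence; same wells as the LiveBLAzer FRET read. Cells: FXR-UAS-bla HEK 293T. Treatment: compound with chenodeoxycholic acid 50 uM final, 16 h at 37 C.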

[9] = target: Vitamin D3 receptor (Homo sapiens) (UniProt P11473); assay: qHTS assay to identify small molecule agonists of the vitamin D receptor (VDR) signaling pathway (AID 743222; calls by dose curve)
Method in brief: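 Using LiveBLAzer B/G FRET detection, agonism was scored in VDR-bla cells exposed overnight (16 h, 37C) to DMSO-dissolved compounds; substrate incubation was 2 h at room temperature.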

[10] = target: Vitamin D3 receptor (Homo sapiens) (UniProt P11473); assay: qHTS assay to identify small molecule antagonists of the vitamin D receptor (VDR) signaling pathway (AID 743223; active = well fitted inhibition curve with a large enough effect in the signal ratio in the repeat runs, not every such curve was filed as active; the % refers to the signal ratio)
Method in brief: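 After VDR-bla cells are plated and left 4 h at 37C, DMSO-dissolved compounds and 3 nM (final) calcitriol agonist are added. Incubation continues 16 h at 37C; FRET beta-lactamase substrate then develops 2 h at room temperature.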

[11] = qHTS assay to identify small molecule agonists of the vitamin D receptor (VDR) signaling pathway - cell viability counter screen (AID 743224); also: nearly all actives have a fitted effect of over 50% in size; also: potency is read from the fitted curve at half-maximal effect
Method in brief: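 Counter screen for cytotoxicity: VDR-bla cells at 2,000 cells/well, 16 h compound exposure, then CellTiter-Glo luminescence after the beta-lactamase measurement.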

[12] = qHTS assay to identify small molecule antagonists of the vitamin D receptor (VDR) signaling pathway - cell viability counter screen (AID 743225); also: nearly all actives have a fitted effect of over 50% in size; also: potency is read from the fitted curve at half-maximal effect
Method in brief: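 Cytotoxicity toward the VDR-bla HEK 293T line was scored by ATP-based CellTiter-Glo luminescence, read in the wells already used for the beta-lactamase readout after 16 h compound treatment under 3 nM 1-alpha,25-dihydroxyvitamin D3 stimulation.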

[13] = qHTS assay to identify small molecule agonists of the NFkB signaling pathway (AID 1159509; active = well fitted curve in the direction sought with a large enough effect in the signal ratio in the repeat runs, not every such curve was filed as active; the % refers to the signal ratio; also: series mostly up to about 61 µM)
Method in brief: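 Readout: FRET fluorescence, 405 nm excitation, 460/530 nm emission; beta-lactamase expression disrupts FRET. Cells: ME-180 stably carrying NF-kB-driven bla reporter. Compound exposure 5 hr, 37 C, 5% CO2.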

[14] = qHTS assay to identify small molecule agonists of the NFkB signaling pathway - cell viability counter screen (AID 1159515; calls by dose curve; also: series mostly up to about 61 µM; nearly all actives have a fitted effect of over 55% in size)
Method in brief: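 Counter screen run alongside the NFkB-bla agonist assay: ME-180 reporter cells exposed to compounds for 5 hr, then lysed with CellTiter-Glo in the same wells. Luminescence, read after 30 min, reflects viable cells.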

[15] = qHTS assay to identify small molecule agonists of the endoplasmic reticulum stress response signaling pathway - cell viability counter screen (AID 1159517; calls by dose curve)
Method in brief: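 After overnight attachment, ESRE-bla HeLa cells were treated with Tox21 library compounds for 5 hr. CellTiter-Glo luminescence, read 30 min post-addition at room temperature, reported viability.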

[16] = qHTS assay to identify small molecule antagonists of the retinoid-related orphan receptor gamma (ROR-gamma) signaling pathway - cell viability counter screen (AID 1159520); also: nearly all actives have a fitted effect of over 50% in size; also: potency is read from the fitted curve at half-maximal effect
Method in brief: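 Cytotoxicity was read from cellular ATP (CellTiter-Glo luminescence) after 16 hr at 37 C with 1 uM doxycycline induction. The inducer was added 2 hr after compound transfer to Tet-on ROR gamma CHO cells.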

[17] = qHTS assay to identify small molecule agonists of the AP-1 signaling pathway - cell viability counter screen (AID 1159525; calls by dose curve; also: nearly all actives have a fitted effect of over 55% in size)
Method in brief: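 Intracellular ATP by Cell Titer Glo luminescence (30 min, RT) in the same ME-180 AP-1-bla wells after the 5 h compound exposure at 37 °C. Normalised to tetra n-octyl ammonium bromide and DMSO controls.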

[18] = qHTS assay to identify small molecule agonists of the AP-1 signaling pathway (AID 1159526; calls by dose curve)
[19] = target: Nuclear receptor ROR-gamma (Homo sapiens) (UniProt P51449); assay: qHTS assay to identify small molecule antagonists of the retinoid-related orphan receptor gamma (ROR-gamma) signaling pathway (AID 1159521; also: nearly all actives have a fitted effect of over 50% in size; also: potency is read from the fitted curve at half-maximal effect)
Method in brief: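 Readout: ONE-Glo luciferase luminescence, 30 min at room temperature. System: Tet-on RORγ CHO, RORE-LUC. Sequence: compound 2 h, doxycycline 1 uM final, 16 h at 37 C.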

Measured: Potency

Chain of Bile acid receptor (Homo sapiens) (Q96RI1 whole entry, looked up): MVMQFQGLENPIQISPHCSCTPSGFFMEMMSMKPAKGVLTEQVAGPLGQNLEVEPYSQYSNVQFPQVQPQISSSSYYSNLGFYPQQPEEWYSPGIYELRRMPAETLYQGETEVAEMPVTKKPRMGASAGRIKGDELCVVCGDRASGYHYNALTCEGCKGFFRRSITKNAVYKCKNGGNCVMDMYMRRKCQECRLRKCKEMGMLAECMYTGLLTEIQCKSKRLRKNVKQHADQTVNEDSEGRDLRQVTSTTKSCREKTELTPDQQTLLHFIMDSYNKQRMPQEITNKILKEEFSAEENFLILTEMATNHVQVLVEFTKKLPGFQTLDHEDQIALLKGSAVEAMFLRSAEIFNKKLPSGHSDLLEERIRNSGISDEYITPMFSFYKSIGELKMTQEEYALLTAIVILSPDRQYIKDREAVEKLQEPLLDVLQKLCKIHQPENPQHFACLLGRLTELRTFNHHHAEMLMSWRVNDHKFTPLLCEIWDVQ
Chain of Peroxisome proliferator-activated receptor delta (Homo sapiens) (Q03181 whole entry, looked up): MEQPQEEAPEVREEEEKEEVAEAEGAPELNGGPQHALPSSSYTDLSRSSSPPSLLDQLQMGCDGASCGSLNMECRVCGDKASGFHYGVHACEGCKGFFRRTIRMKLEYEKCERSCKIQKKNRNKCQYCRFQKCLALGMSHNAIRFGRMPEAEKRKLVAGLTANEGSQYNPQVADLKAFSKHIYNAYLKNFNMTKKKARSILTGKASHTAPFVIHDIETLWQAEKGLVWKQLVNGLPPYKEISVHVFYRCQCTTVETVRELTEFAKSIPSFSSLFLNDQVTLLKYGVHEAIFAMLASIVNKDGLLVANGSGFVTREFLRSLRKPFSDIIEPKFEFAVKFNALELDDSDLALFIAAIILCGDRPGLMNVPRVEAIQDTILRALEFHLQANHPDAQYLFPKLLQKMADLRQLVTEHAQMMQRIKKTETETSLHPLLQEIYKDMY
Chain of Vitamin D3 receptor (Homo sapiens) (P11473 whole entry, looked up): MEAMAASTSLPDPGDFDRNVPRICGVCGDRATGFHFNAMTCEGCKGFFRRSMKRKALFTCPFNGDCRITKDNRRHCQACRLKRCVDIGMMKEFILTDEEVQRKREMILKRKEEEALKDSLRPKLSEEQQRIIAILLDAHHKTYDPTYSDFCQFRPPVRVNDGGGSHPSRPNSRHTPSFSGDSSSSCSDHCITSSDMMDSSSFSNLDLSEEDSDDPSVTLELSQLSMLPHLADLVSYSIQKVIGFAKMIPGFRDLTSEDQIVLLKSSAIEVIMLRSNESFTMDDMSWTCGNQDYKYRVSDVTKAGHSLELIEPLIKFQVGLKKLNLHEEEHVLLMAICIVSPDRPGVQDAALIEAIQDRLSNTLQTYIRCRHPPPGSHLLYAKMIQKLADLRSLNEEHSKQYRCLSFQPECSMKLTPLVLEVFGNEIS

CC(C)=CC(=O)C=C(C)C
not listed: [19]
inactive: all other assays above

OC[C@H]1O[C@@H](n2cnc3c(=S)nc[nH]c32)[C@H](O)[C@@H]1O
active: [8] 16.8 µM | [11] 7.5 µM | [12] 8.49 µM
not listed: [1] | [3] | [4] | [5] | [6] | [19]
inactive: all other assays above

CC(CN(C)C)C(C)(O)Cc1ccc(Cl)cc1 (stereo unspecified)
not listed: [3] | [5] | [7] | [19]
inactive: all other assays above

CC1CC(C)C(=O)C1=O (stereo unspecified)
not listed: [5] | [7] | [9] | [10] | [19]
inactive: all other assays above

C[C@]1(Cn2ccnn2)[C@H](C(=O)O)N2C(=O)C[C@H]2S1(=O)=O
not listed: [2] | [4] | [5] | [8] | [10] | [18] | [19]
inactive: all other assays above

CCOC(=O)OC(C)OC(=O)[C@@H]1N2C(=O)[C@@H](NC(=O)[C@H](N)c3ccccc3)[C@H]2SC1(C)C (stereo partly specified)
not listed: [18]
inactive: all other assays above

CN(C(=O)CN(CCO)CC(=O)N(C)C(C)(C)Cc1ccccc1)C(C)(C)Cc1ccccc1
active: [16] 29.8 µM | [19] 26.6 µM
not listed: [1] | [6] | [9] | [12] | [17] | [18]
inactive: all other assays above

C=C1c2cccc(O)c2C(O)=C2C(=O)[C@]3(O)C(O)=C(C(N)=O)C(=O)[C@@H](N(C)C)[C@@H]3[C@@H](O)[C@H]12
not listed: [6] | [9] | [10] | [19]
inactive: all other assays above

COC(=O)C1=C(C)NC(C)=C(C(=O)O[C@@H]2CCCN(Cc3ccccc3)C2)[C@@H]1c1cccc([N+](=O)[O-])c1
not listed: [1] | [2] | [5] | [6] | [7] | [9] | [19]
inactive: all other assays above

CC1=Nc2ccc3ccccc3c2C1(C)C
inactive: [1] | [6] | [11] | [12] | [13] | [14] | [15] | [16] | [17]

O=C1c2ccccc2C(=O)C1c1nc2ccccc2c(Br)c1O
not listed: [5] | [7] | [9] | [12] | [18]
inactive: all other assays above

O=C(O)c1ccc(OCCCOc2ccc(C(=O)O)cc2)cc1
not listed: [3] | [19]
inactive: all other assays above

CCCC(C(=O)OCCN(CC)CC)(c1ccccc1)c1ccccc1
active: [1] 29.8 µM | [12] 19 µM
not listed: [3] | [5] | [10] | [11] | [18] | [19]
inactive: all other assays above

CCCCCCCCCCC(=O)O
not listed: [2] | [3] | [5] | [7] | [9] | [10] | [12] | [19]
inactive: all other assays above

NNC(=O)CP(=O)(c1ccccc1)c1ccccc1
not listed: [5] | [7] | [9] | [10] | [17] | [19]
inactive: all other assays above

CCOc1ccccc1O[C@H](c1ccccc1)[C@H]1CNCCO1
not listed: [3] | [5] | [9] | [10] | [18]
inactive: all other assays above
